Laboratory results reported in ChEMBL document CHEMBL1961873, “Compounds: GSK PKIS; Assays: Nanosyn kinase panel” (2012).

Experiments:
[1] = molecular target: T1, Mitogen-activated protein kinase 12 (Homo sapiens) (UniProt P53778); details: at 1 µM;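 note: values are averaged p38gamma kinase inhibition readings, compounds tested at 1 µM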
T1 sequence (whole entry): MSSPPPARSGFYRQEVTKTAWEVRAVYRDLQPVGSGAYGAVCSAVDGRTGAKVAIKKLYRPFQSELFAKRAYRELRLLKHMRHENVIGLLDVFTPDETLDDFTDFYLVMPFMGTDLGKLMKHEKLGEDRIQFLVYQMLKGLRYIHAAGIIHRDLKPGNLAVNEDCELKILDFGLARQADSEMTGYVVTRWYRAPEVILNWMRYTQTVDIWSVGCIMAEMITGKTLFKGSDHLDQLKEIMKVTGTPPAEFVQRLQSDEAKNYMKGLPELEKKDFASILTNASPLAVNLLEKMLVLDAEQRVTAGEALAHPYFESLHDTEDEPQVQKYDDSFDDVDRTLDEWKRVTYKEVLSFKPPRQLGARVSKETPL

[2] = molecular target: SRSF protein kinase 1 (Homo sapiens) (UniProt Q96SB4); details: at 0.1 µM
[3] = molecular target: SRSF protein kinase 1 (Homo sapiens) (UniProt Q96SB4); details: at 1 µM
[4] = molecular target: Phosphatidylinositol 4,5-bisphosphate 3-kinase catalytic subunit alpha isoform (Homo sapiens) (UniProt P42336); details: at 0.1 µM
[5] = molecular target: Phosphatidylinositol 4,5-bisphosphate 3-kinase catalytic subunit alpha isoform (Homo sapiens) (UniProt P42336); details: at 1 µM
[6] = molecular target: T2, Phosphatidylinositol 4,5-bisphosphate 3-kinase catalytic subunit delta isoform (Homo sapiens) (UniProt O00329); details: at 0.1 µM
T2 sequence (whole entry): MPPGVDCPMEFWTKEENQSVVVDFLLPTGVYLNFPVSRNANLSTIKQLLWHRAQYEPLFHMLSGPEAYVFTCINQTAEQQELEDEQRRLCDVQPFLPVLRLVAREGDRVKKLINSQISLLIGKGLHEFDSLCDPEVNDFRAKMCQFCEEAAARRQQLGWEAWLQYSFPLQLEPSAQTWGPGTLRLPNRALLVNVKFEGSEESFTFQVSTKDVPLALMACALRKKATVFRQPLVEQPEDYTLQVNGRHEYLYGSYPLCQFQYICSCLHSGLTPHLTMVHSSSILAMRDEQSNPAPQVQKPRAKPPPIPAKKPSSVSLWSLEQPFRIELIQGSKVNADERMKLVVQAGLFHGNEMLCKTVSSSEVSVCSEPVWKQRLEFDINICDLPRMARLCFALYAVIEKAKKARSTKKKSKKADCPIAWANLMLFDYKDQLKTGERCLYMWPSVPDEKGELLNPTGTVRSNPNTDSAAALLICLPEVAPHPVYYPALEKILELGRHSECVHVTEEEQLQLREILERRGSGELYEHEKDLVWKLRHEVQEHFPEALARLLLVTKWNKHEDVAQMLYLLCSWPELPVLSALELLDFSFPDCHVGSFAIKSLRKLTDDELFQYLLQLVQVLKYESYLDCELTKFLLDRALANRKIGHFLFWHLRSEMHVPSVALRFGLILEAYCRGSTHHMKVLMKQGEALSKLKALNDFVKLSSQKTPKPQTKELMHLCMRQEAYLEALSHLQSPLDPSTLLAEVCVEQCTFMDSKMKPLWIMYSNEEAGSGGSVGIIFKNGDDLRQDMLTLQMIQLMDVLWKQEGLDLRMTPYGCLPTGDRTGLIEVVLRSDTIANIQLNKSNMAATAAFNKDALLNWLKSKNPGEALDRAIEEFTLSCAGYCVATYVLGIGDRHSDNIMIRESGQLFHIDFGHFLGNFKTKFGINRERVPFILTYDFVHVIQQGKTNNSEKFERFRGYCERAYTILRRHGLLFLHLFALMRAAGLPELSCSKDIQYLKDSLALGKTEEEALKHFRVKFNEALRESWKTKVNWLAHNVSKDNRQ

[7] = molecular target: T2, Phosphatidylinositol 4,5-bisphosphate 3-kinase catalytic subunit delta isoform (Homo sapiens); details: at 1 µM
[8] = molecular target: Phosphatidylinositol 4-kinase beta (Homo sapiens) (UniProt Q9UBF8); details: at 0.1 µM
[9] = molecular target: Phosphatidylinositol 4-kinase beta (Homo sapiens) (UniProt Q9UBF8); details: at 1 µM
[10] = molecular target: Sphingosine kinase 1 (Homo sapiens) (UniProt Q9NYA1); details: at 0.1 µM
[11] = molecular target: Sphingosine kinase 1 (Homo sapiens) (UniProt Q9NYA1); details: at 1 µM
[12] = molecular target: T3, Sphingosine kinase 2 (Homo sapiens) (UniProt Q9NRA0); details: at 0.1 µM
T3 sequence (whole entry): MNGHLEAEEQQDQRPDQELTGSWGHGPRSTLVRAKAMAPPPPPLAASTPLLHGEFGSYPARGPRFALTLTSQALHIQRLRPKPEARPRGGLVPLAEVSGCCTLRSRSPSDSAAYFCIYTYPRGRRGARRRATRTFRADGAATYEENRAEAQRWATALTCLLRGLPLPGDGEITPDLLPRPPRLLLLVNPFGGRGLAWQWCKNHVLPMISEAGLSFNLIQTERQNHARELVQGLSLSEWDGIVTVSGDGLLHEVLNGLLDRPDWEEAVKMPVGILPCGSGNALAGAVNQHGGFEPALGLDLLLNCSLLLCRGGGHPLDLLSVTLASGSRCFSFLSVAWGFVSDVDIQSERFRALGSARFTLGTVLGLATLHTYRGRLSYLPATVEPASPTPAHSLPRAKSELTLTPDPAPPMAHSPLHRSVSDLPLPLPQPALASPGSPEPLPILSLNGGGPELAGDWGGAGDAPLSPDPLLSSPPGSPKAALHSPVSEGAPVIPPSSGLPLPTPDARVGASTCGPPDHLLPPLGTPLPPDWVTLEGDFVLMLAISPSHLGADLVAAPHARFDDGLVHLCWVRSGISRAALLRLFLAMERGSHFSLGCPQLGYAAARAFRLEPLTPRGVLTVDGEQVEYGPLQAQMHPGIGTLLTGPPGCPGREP

[13] = molecular target: T3, Sphingosine kinase 2 (Homo sapiens); details: at 1 µM
[14] = molecular target: Casein kinase II subunit alpha (Homo sapiens) (UniProt P68400); details: at 0.1 µM
[15] = molecular target: Casein kinase II subunit alpha (Homo sapiens) (UniProt P68400); details: at 1 µM
[16] = molecular target: T4, Inhibitor of nuclear factor kappa-B kinase subunit alpha (Homo sapiens) (UniProt O15111); details: at 0.1 µM
T4 sequence (whole entry): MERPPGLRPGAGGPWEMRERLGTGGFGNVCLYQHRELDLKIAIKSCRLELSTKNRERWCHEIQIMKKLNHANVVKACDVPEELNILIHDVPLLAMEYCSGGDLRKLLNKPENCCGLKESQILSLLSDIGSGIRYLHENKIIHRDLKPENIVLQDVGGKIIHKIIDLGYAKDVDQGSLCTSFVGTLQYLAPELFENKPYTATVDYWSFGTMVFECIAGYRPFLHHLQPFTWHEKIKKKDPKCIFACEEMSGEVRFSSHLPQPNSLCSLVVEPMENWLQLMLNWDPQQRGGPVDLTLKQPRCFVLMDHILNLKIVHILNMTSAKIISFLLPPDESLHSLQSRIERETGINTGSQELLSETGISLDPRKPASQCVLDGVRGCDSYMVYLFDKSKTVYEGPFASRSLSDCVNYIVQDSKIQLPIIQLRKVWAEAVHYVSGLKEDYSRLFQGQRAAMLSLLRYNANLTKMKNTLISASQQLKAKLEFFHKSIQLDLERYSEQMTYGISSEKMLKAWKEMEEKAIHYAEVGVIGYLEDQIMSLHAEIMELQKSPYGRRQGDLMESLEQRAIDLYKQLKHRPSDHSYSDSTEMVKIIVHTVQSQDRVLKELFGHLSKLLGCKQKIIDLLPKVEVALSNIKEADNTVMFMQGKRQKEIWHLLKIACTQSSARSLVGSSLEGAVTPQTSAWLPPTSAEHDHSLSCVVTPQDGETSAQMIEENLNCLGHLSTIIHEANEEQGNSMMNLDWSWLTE

[17] = molecular target: T4, Inhibitor of nuclear factor kappa-B kinase subunit alpha (Homo sapiens); details: at 1 µM
[18] = molecular target: T5, Inhibitor of nuclear factor kappa-B kinase subunit beta (Homo sapiens) (UniProt O14920); details: at 0.1 µM
T5 sequence (whole entry): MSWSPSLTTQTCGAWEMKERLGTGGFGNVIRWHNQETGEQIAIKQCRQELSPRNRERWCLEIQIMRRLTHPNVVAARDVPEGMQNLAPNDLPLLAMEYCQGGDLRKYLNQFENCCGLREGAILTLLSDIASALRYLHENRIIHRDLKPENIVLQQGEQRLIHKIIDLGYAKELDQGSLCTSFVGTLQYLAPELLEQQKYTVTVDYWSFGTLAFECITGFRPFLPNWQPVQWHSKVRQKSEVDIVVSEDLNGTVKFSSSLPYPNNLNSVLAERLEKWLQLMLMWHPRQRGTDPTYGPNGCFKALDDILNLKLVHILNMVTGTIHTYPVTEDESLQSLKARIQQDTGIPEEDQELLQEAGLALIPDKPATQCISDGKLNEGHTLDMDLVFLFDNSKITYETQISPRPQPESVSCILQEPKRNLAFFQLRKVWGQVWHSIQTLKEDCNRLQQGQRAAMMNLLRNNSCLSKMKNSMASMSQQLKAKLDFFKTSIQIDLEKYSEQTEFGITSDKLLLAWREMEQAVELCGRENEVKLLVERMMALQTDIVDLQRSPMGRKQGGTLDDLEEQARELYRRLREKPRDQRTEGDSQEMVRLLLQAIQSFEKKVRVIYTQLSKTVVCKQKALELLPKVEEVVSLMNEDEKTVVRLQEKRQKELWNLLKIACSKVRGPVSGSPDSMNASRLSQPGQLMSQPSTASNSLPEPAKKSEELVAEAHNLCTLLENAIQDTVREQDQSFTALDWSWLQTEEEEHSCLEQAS

[19] = molecular target: T5, Inhibitor of nuclear factor kappa-B kinase subunit beta (Homo sapiens); details: at 1 µM
[20] = molecular target: T6, Inhibitor of nuclear factor kappa-B kinase subunit epsilon (Homo sapiens) (UniProt Q14164); details: at 0.1 µM;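 note: mean inhibition of IKKε reported, from the GSK PKIS dataset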
T6 sequence (whole entry): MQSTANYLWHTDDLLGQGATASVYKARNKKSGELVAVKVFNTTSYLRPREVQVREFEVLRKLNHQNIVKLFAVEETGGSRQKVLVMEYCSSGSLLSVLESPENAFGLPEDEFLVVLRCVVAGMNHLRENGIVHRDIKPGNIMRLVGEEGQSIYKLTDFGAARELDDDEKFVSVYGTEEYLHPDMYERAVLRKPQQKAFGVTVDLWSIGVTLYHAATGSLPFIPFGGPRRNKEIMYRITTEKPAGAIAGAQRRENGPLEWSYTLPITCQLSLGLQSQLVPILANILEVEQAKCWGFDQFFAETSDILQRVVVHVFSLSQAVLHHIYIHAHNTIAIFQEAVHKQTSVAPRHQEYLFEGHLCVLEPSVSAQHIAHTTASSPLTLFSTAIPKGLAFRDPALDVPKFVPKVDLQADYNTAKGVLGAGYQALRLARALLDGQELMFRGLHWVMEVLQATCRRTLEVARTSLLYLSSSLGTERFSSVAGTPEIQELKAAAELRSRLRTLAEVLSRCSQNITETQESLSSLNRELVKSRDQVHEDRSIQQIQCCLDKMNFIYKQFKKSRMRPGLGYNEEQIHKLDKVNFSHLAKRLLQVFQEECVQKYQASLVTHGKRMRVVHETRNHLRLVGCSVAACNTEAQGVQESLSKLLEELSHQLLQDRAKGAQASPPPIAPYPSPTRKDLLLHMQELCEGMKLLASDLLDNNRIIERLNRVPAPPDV

Sphingosine kinase 1 (Homo sapiens), sequence (Q9NYA1 whole entry): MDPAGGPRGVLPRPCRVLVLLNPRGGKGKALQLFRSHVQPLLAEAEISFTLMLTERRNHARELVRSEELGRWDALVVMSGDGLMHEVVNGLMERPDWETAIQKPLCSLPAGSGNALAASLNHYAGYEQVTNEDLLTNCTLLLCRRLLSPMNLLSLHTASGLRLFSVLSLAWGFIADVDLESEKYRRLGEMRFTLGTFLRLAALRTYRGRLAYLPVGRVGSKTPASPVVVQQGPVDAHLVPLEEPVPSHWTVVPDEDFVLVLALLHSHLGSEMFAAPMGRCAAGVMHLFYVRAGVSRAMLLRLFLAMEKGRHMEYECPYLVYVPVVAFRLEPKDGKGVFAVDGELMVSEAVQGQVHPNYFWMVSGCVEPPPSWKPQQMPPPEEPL
Casein kinase II subunit alpha (Homo sapiens), sequence (P68400 whole entry, looked up): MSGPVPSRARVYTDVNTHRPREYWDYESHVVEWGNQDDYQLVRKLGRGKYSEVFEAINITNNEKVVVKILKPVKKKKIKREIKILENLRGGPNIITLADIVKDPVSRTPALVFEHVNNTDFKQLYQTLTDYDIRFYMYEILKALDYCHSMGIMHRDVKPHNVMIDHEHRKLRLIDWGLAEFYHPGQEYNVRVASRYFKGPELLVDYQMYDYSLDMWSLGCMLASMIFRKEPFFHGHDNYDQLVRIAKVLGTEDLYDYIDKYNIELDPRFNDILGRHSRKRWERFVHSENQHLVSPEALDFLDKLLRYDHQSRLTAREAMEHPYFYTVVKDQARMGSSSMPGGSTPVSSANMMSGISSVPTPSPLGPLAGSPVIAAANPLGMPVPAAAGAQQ
SRSF protein kinase 1 (Homo sapiens), sequence (Q96SB4 whole entry, canonical isoform): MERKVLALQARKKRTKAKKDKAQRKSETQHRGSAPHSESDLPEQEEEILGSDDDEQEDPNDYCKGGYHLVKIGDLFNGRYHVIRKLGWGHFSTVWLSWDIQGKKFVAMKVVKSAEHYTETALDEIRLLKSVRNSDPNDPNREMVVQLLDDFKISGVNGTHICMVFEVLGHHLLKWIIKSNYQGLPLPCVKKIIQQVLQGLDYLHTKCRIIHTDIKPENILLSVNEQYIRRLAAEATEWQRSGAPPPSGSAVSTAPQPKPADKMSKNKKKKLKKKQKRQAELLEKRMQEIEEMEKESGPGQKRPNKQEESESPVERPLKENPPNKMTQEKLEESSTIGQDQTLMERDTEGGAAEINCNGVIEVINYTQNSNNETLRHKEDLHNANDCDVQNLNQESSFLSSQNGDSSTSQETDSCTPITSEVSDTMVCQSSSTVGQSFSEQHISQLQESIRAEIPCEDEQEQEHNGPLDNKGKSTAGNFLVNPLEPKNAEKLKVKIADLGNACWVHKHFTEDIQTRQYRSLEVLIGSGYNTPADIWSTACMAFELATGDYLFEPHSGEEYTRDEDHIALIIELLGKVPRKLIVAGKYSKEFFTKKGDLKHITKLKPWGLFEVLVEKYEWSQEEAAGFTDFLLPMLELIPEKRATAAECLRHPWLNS
Phosphatidylinositol 4,5-bisphosphate 3-kinase catalytic subunit alpha isoform (Homo sapiens), sequence (P42336 whole entry, canonical isoform): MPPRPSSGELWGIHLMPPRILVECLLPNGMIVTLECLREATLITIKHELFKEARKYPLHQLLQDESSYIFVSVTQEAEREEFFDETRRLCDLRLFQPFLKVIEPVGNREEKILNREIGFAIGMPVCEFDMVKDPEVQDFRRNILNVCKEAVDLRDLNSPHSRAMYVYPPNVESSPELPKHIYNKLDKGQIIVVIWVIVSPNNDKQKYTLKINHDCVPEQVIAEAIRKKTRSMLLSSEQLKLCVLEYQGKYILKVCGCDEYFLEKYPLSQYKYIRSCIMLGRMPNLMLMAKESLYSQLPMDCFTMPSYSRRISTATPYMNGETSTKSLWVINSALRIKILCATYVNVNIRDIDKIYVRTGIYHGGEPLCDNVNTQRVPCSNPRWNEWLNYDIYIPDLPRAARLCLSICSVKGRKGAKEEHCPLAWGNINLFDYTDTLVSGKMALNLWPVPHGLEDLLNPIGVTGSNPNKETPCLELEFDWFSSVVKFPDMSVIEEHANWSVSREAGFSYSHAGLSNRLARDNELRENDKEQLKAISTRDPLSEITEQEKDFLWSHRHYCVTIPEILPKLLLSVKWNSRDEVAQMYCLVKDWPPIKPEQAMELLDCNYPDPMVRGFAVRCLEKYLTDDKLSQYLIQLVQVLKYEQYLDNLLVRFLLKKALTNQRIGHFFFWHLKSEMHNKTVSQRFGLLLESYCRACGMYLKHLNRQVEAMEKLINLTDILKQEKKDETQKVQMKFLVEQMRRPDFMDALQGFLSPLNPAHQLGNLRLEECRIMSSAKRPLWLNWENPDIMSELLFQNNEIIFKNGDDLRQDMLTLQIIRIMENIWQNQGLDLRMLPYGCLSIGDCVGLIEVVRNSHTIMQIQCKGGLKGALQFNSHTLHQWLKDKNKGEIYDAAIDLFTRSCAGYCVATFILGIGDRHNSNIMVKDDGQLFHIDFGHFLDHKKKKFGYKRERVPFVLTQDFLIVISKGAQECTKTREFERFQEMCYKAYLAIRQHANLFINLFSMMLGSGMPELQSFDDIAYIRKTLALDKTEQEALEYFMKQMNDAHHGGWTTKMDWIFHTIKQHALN
Phosphatidylinositol 4-kinase beta (Homo sapiens), sequence (Q9UBF8 2-816 limits assumed): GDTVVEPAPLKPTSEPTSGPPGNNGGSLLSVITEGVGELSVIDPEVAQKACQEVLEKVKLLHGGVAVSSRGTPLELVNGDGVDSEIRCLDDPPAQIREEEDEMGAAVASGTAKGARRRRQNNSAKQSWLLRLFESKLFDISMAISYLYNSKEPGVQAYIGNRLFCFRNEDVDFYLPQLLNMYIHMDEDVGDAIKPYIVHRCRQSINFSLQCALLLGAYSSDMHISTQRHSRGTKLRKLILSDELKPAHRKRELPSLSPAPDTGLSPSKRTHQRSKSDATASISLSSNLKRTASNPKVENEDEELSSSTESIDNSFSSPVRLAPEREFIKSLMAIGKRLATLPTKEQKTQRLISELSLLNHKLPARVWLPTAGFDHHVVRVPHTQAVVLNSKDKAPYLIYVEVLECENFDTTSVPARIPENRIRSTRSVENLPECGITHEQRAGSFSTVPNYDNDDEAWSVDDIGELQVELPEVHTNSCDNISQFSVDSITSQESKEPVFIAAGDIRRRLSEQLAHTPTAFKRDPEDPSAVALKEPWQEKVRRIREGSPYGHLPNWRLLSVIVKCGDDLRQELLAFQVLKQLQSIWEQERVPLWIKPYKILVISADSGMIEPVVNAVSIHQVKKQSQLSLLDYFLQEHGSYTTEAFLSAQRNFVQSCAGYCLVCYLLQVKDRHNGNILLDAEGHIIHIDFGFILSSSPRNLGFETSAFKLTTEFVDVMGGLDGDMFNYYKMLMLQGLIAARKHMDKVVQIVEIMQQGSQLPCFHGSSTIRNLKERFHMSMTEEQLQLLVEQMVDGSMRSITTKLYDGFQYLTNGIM

Compound	inhibition [1] [%]	inhibition [2] [%]	inhibition [3] [%]	inhibition [4] [%]	inhibition [5] [%]	inhibition [6] [%]	inhibition [7] [%]	inhibition [8] [%]	inhibition [9] [%]	inhibition [10] [%]	inhibition [11] [%]	inhibition [12] [%]	inhibition [13] [%]	inhibition [14] [%]	inhibition [15] [%]	inhibition [16] [%]	inhibition [17] [%]	inhibition [18] [%]	inhibition [19] [%]	inhibition [20] [%]
O=C(O[C@H]1CN[C@H](C#Cc2cc3ncnc(Nc4ccc(Cc5ccccc5)cc4)c3s2)C1)N1CCOCC1	1.72	-2.56	-2.4	3.61	11.2	1.42	8.98	0.59	-0.78	0.79	-1.06	-1.12	-1.6	6.95	1.52	6.44	1.74	4	0.81	3.09
CCCN(CCS(C)(=O)=O)Cc1ccc(-c2ccc3ncnc(Nc4ccc(OCc5cccc(F)c5)c(Cl)c4)c3c2)o1	1.28	-1.14	-0.67	0.82	4.19	0.06	6.07	1.73	0.08	7	0.07	0.75	0.76	4.77	9.35	3.79	2.86	0.53	0.26	2.17
CS(=O)(=O)CCNCc1coc(-c2ccc3ncnc(Nc4ccc(OCc5ccccc5)cc4)c3c2)c1	3.41	-2.53	-3.45	2.17	3.25	0.39	0.49	-2.05	-3.75	4.73	-1.49	0	-0.98	1.05	6.53	4.1	2.85	3.35	5.11	4.2
O=S(=O)(CCNCc1ccc(-c2ccc3ncnc(Nc4ccc(OCc5cccc(F)c5)c(Cl)c4)c3c2)o1)c1ccccc1	5.41	-1.17	-1.46	5.28	5.59	0.47	6.33	-6.34	-9.91	1.07	-5.05	-0.55	0.69	10.6	5.49	2.96	-0.88	6.77	7.07	12
COc1ccc2c(-c3ccnc(Nc4cccc(OC(F)(F)F)c4)n3)cnn2n1	2.47	-0.39	3.84	2.57	6.99	0.71	5.67	0.16	2.84	0	-1.74	1.81	-2.35	4	20	4.59	7.22	3.15	6.88	9.38
COc1ccc(-c2cc(-c3c[nH]nc3-c3ccccn3)ccn2)cc1	2.33	-1.02	2.7	3.47	1.91	-0.37	0.72	2.38	2.14	1.57	0.76	-1.45	-1.01	5.84	8.65	-3.06	10.5	7.11	8.08	7.81
COc1ccc(-c2oc3ncnc(N)c3c2-c2ccc(NC(=O)Nc3cc(C(F)(F)F)ccc3F)cc2)cc1	17.6	1.18	34.5	2.34	20.6	2.28	22.4	6.88	5.84	0.16	-0.9	0.08	0.05	6.63	16.7	1.18	2.5	7.03	5.27	8.13
